In PubChem BioAssay AID1159580 (chemical genetic matrix, 2015):
Values joined by “and” are separate entries in the source; they are usually repeats but may differ in a detail not shown here. Equal values may be shown once. About 2,000 (36%) of roughly 5,500 compounds were called active. About 18% were inconclusive and are not listed. Cut-off read from the data, not from the text of the source: active = normalized growth mostly below about 0.91 (no sharp cut-off); inconclusive = no clear call, values can overlap the other calls; inactive = mostly above about 0.92. The list shows a part of the results.

Test: chemical genetic growth profiling, strain panel (AID 1159580);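 note: tested at 20 µM; growth read once vehicle control cultures reached saturation at 30 °C; 1 = growth at the plate median or of vehicle wells; lower values mean less growth of the strain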
Conditions: S. cerevisiae deletion strains, growth OD

Measured: normalized growth

Cc1c(C(N)=O)cc([N+](=O)[O-])cc1[N+](=O)[O-]
inactive: locus YAL021C, strain ccr4, hits give low values 0.995 | locus YAL026C, strain drs2, hits give low values 1.04 | locus YAL030W, strain snc1, hits give low values 1.01 | locus YBL061C, strain skt5, hits give low values 1.02 | locus YBR009C, strain hhf1, hits give low values 1.08 | locus YBR021W, strain FUR4, hits give low values 0.969 | locus YBR023C, strain chs3, hits give low values 1.03 | locus YBR171W, strain sec66, hits give low values 1.01 | locus YBR229C, strain ROT2, hits give low values 0.986 | locus YBR231C, strain swc5, hits give low values 0.996 | locus YBR279W, strain paf1, hits give low values 1.02 | locus YCL011C, strain gbp2, hits give low values 1.03 | locus YCL016C, strain dcc1, hits give low values 1.04 | locus YCL029C, strain bik1, hits give low values 0.977 | locus YCL061C, strain MRC1, hits give low values 1.03 | locus YCL069W, strain vba3, hits give low values 1.02 | locus YCR088W, strain abp1, hits give low values 1.01 | locus YDL005C, strain med2, hits give low values 1.02 | locus YDL035C, strain GPR1, hits give low values 0.994 | locus YDL040C, strain nat1, hits give low values 1.02 | locus YDL074C, strain BRE1, hits give low values 1.01 | locus YDL101C, strain DUN1, hits give low values 0.99 | locus YDL134C, strain PPH21, hits give low values 0.97 | locus YDL185W, strain tfp1, hits give low values 0.967 | locus YDL192W, strain arf1, hits give low values 0.966 | locus YDR001C, strain nth1, hits give low values 1.01 | locus YDR069C, strain doa4, hits give low values 0.997 | locus YDR101C, strain arx1, hits give low values 1 | locus YDR137W, strain rgp1, hits give low values 1.04 | locus YDR150W, strain NUM1, hits give low values 0.99 | locus YDR159W, strain sac3, hits give low values 0.991 | locus YDR162C, strain NBP2, hits give low values 0.994 | locus YDR195W, strain ref2 1.02 | locus YDR297W, strain sur2, hits give low values 1.01 | locus YDR318W, strain mcm21, hits give low values 0.983 | locus YDR334W, strain swr1, hits give low values 1.02 | locus YDR335W, strain msn5, hits give low values 1.03 | locus YDR388W, hits give low values 0.982 | locus YDR392W, strain spt3, hits give low values 1 | locus YDR502C, strain sam2, hits give low values 1 | locus YEL003W, strain gim4, hits give low values 1.03 | locus YEL037C, strain rad23, hits give low values 1.02 | locus YEL061C, strain CIN8 (second series), hits give low values 1.02 | locus YEL061C, strain CIN8, hits give low values 0.99 | locus YER015W, strain faa2, hits give low values 1.01 | locus YER016W, strain bim1, hits give low values 1.01 | locus YER110C, hits give low values 0.965 | locus YER111C, strain swi4, hits give low values 1.02 | locus YER155C, strain BEM2 (second series), hits give low values 0.978 | locus YER155C, strain BEM2, hits give low values 0.987 | locus YER167W, strain BCK2, hits give low values 0.99 | locus YFR010W, strain ubp6, hits give low values 1.03 | locus YGL078C, strain dbp3, hits give low values 0.98 | locus YGL086W, strain mad1, hits give low values 0.994 | locus YGL167C, strain pmr1, hits give low values 1.03 | locus YGL173C, strain kem1, hits give low values 1.01 | locus YGL227W, strain vid30, hits give low values 1.01 | locus YGL240W, strain doc1, hits give low values 1 | locus YGL248W, strain PDE1, hits give low values 1 | locus YGL253W, strain hxk2, hits give low values 1.02 | locus YGR078C, strain PAC10, hits give low values 1 | locus YGR135W, strain pre9, hits give low values 0.977 | locus YGR252W, strain gcn5, hits give low values 0.945 | locus YHR013C, strain ard1, hits give low values 1.07 | locus YHR027C, strain rpn1, hits give low values 1.02 | locus YHR030C, strain SLT2, hits give low values 0.98 and 1.04 | locus YHR079C, strain IRE1 (second series), hits give low values 0.984 | locus YHR079C, strain IRE1, hits give low values 1.04 | locus YHR094C, strain hxt1, hits give low values 0.977 | locus YHR129C, strain ARP1, hits give low values 0.993 | locus YHR142W, strain chs7, hits give low values 1.02 | locus YHR200W, strain rpn10, hits give low values 0.98 | locus YIL066C, strain RNR3, hits give low values 0.988 | locus YIL073C, strain SPO22, hits give low values 0.95 | locus YIL125W, strain kgd1, hits give low values 0.99 | locus YIR030C, strain dcg1, hits give low values 0.984 | locus YJL092W, strain hpr5, hits give low values 1.02 | locus YJL095W, strain BCK1 (second series), hits give low values 1.04 | locus YJL095W, strain BCK1, hits give low values 1.02 and 1.05 | locus YJL115W, strain asf1, hits give low values 1.03 | locus YJL129C, strain trk1, hits give low values 1.05 | locus YJL134W, strain LCB3, hits give low values 0.991 | locus YJL154C, strain vps35, hits give low values 1.01 | locus YJL164C, strain tpk1, hits give low values 1.06 | locus YJL166W, strain qcr8, hits give low values 1.02 | locus YJL168C, strain set2, hits give low values 0.979 | locus YJL187C, strain SWE1 (second series), hits give low values 0.999 | locus YJL187C, strain SWE1, hits give low values 1.01 | locus YJR043C, strain POL32, hits give low values 1.02
